# VACV Venus inh – inhibitors of vaccinia virus (Venus reporter); Vaccinia virus Venus reporter expression, fluorescence; Potency, µM (top dose mostly 36.5 µM), for the others: top-dose activity change, negative = inhibition, usual class: inhibitors; hit rate 0.46% among 330,000; calls by dose curve; tested in A549 cells; note: potency is the fitted concentration of half-maximal effect; % is set by controls: 0 for no effect and ±100 for the full control effect; nearly all actives have a fitted effect of over 30% in size
# LASV entry inh – Lassa virus entry inhibition; Lassa virus pseudotype entry inhibition, cell reporter; Potency, µM (top dose mostly 37.9 µM), inactives show at the top dose activity change, negative = inhibition, hits mostly inhibitors; hit rate 1.2% among 300,000; calls by dose curve; tested in HEK293 cells; note: potency is the fitted concentration of half-maximal effect; % is set by controls: 0 for no effect and ±100 for the full control effect; nearly all actives have a fitted effect of over 50% in size
# Shiga inhibitor – inhibitors of Shiga toxin in Vero cells; Vero cells, Shiga toxin protein synthesis inhibition reporter; inhibition, % at 38.7 µM; hit rate 9.2% among 290,000; AID 2315; in the data active = inhibition mostly above about 28%, no sharp cut-off; inactive = mostly below about 43%; note: 0% is about no effect
# Vaccinia mCherry – inhibitors of vaccinia virus infection (mCherry reporter signal). Vaccinia virus mCherry reporter infection, fluorescence. Potency, µM (top dose mostly 36.5 µM), for inactives: at the top dose activity change, negative = inhibition, usual class: inhibitors. hit rate 0.63% among 310,000; calls by dose curve; tested in A549 cells; note: potency is the fitted concentration of half-maximal effect; % is set by controls: 0 for no effect and ±100 for the full control effect; nearly all actives have a fitted effect of over 35% in size
# MARV entry inh – inhibitors of Marburg virus binding or cell entry. hit rate 1.8% among 300,000. Potency, µM (top dose mostly 37.8 µM), inactives show top-dose activity change, negative = inhibition, usual class: inhibitors. AID 540276. Marburg virus pseudotyped entry inhibition, cell reporter; calls by dose curve; tested in HEK293 cells; note: potency is the fitted concentration of half-maximal effect; % is set by controls: 0 for no effect and ±100 for the full control effect
# Cycloheximide cs – affects cycloheximide protein synthesis inhibition readout, counter-screen | cell reporter, cycloheximide protein synthesis inhibition counterscreen | max response, % | hit rate 12% among 300,000 | AID 2314; in the data active = max response mostly above about 13%, no sharp cut-off; inactive = mostly below about 14%; note: read at 38.3 µM for the half of the compounds with a filed dose; 0% is about no effect
# * hit, by the source's call; i = inactive; ? = inconclusive; . = no result shown; + = active, no number; [ ] = another dose, or the depositor's remark. Only a selection was taken, and hits are over-represented in it overall.
SMILES,VACV Venus inh,LASV entry inh,Shiga inhibitor,Vaccinia mCherry,MARV entry inh,Cycloheximide cs
Cc1ccc(S(=O)(=O)N2[C@@H](c3cccc(C)c3)C(C(=O)O)=C[C@H]2CC2CCCC2)cc1,1.1%,.,.,-9.9%,.,.
Cc1ccc(S(=O)(=O)CCC(=O)OCC(=O)Nc2cccc(S(=O)(=O)N3CCCCC3)c2)cc1,-3.2%,.,.,i,.,.
CC1=C(C(=O)NCc2ccc(Cl)cc2)C2(CCCCC2)OC1=O,-16.3%,-14.0%[46.1 µM],.,-12.1%,.,.
CCC(=O)NC(=S)Nc1ccc(N2CCOCC2)cc1,-14.4%,-1.1%[46.1 µM],95.8*,-19.2%,?,27.6*
COc1cc(C(=O)OCc2nc3ccsc3c(=O)[nH]2)c([N+](=O)[O-])cc1OC,-15.4%,12.7%,.,-17.5%,-13.7%,.
COc1ccc(Sc2ccccc2CN(C)C)cc1OC,-11.7%,21.1%,-5.6,.,3.6%,0.6
CNc1nc(NCc2ccc(N(C)C)cc2)c2sccc2n1,-17.8%,.,.,-3.0%,.,.
O=C(CSc1ccc2nnc(-c3ccccn3)n2n1)Nc1ccccc1C(F)(F)F,-18.7%,0.2%,-16.8,?,?,3.5
c1ccc(Cc2nnc3n2CCN(Cc2cnc(-c4ccccc4)s2)CC3)cc1,-12.3%,.,.,-12.7%,.,.
COc1cc2c(NC3CCN(C)CC3)nc(N3CCCN(C)CC3)nc2cc1OCCCCCN,?,.,.,-23.5%,.,.
COC(=O)N/N=C(C)/C=C/c1ccccc1,-3.3%,0.6%,.,i,7.2%,.
CCOC(=O)C(=CNc1nc(-c2ccc3ccccc3c2)cs1)C(=O)OCC,-13.2%,?,38.0*,-11.0%,?,26.8*
CC(C)(C)C(=O)NC(=S)Nc1ccccn1,0.4%,12.0%,14.6,-5.5%,19.1%[46.1 µM],16.8
COc1ccc(CNc2ccc(C)cc2)cc1Br,.,0.6%,43.0*,.,-7.2%,23.1*
O=C(Nc1cccc(NC(=O)c2cccs2)c1)c1ccc(Br)o1,-20.0%,-19.5%,-5.7,-5.9%,-1.0%,8.7
CCOc1ccc(-c2cc3c(=O)n(CC(=O)NCc4ccc(C)cc4)ccn3n2)cc1,5.7%,23.0%[46.1 µM],.,0.8%,.,.
COc1ccc(OC)c2c(N3CC(C)OC(C)C3)cc(C(F)(F)F)nc12 (centres undefined),.,1.6%,78.3*,.,-17.7%,20.5*
C/C(CC(=O)Nc1ccc2ccccc2c1)=N\NC(=O)c1cnccn1,-13.5%,-10.0%,52.4*,-29.8%,13.6%,28.7*
CC(=C/c1ccccc1)/C=N/NC(=O)c1ccccn1,-10.6%,?,23.2*,-9.7%,?,32.9*
CCSc1nncn1/N=C/c1ccc(OC)c(OC)c1,-15.5%,-5.5%,32.0*,.,5.6%[46.1 µM],21.1*
COc1cc(SC)ccc1C(=O)OCC(=O)NCC(C)C,-3.6%,10.2%,32.3,-11.7%,13.9%[46.1 µM],25.3*
O=[N+]([O-])c1nn(-c2ccc3c(c2)OCCO3)n(O)c1=NC1CCN(Cc2ccccc2)CC1,.,.,8.7,.,.,3.3
COC(=O)c1cc2c(s1)-c1ccccc1CC2,-1.9%,2.2%,+,.,3.2%[46.1 µM],62.2*
COc1cccc(/C=N/N2CCOCC2)c1O,-11.6%,14.8%[46.1 µM],+,-6.3%,?,23.6*
O=c1c2ccccc2nc(-c2ccccc2)n1CCCN1CCOCC1,.,?,31.3,.,11.0%,-2.7
SMILES,VACV Venus inh,LASV entry inh,Shiga inhibitor,Vaccinia mCherry,MARV entry inh,Cycloheximide cs
Cc1c2cnn(CC(=O)NC(C)C)c(=O)c2c(C)n1Cc1ccccc1Cl,-17.2%,11.6%[46.1 µM],.,-10.4%,?,.
CCOc1ccc(-c2nc(CSc3nncs3)cs2)cc1OC,.,13.1%,52.8,.,16.6%,19.0*
O=C(/C=C/c1ccccc1)/C=C/c1ccccc1,10µM*,?,134.4*,?,9.2µM*,49.5*
O=C(Nc1ccc2c(c1)OCO2)N1CCN(c2ccccc2)CC1,.,.,21.3,.,.,10.1
CC(=O)Nc1ccc(N/C=C/C(=O)c2ccc(C)cc2)cc1,.,.,54.7*,.,.,26.6*
COc1ccccc1CSc1nc2n(n1)C(c1ccccc1)C(C(=O)Nc1ccc(C)cc1)=C(C)N2 (centres undefined),?,-9.0%[46.1 µM],.,?,-6.7%[46.1 µM],.
Cc1csc2nc(CSc3nc4ccccc4o3)cn12,2.5%,?,70.6*,-9.5%,-0.7%,53.1*
O=C(Nc1nc2ccccc2n1CCN1CCCCC1)c1ccc(Cl)cc1,.,.,35.5,.,2.6%,9.6
COc1ccc(-c2csc(NC(=O)c3ccccc3NS(=O)(=O)c3ccc(C)cc3)n2)cc1,?,?,-15.6,11.2µM*,12.6µM*,0.8
Cc1cc(=O)n(CC(=O)NC(C)c2ccccc2)c2c1c(C)nn2-c1cccc(F)c1 (centres undefined),-3.9%,10.6%[46.1 µM],.,-1.3%,.,.
CCN1C(=O)[C@H]2[C@H]3[C@H](O)[C@H](O)C/C(=N/OC[C@@H](C)[C@H](OCc4ccccc4)C(C)C)[C@@H]3CC[C@@H]2C1=O,.,.,.,.,1.2%[14.2 µM],.
CC(=O)Nc1cccc(C(=O)N/N=C/c2ccccc2F)c1,.,0.1%,28.1*,.,?,46.1*
COc1cc(NC(=O)CCc2ccccc2)nc(OC)n1,.,3.8%,48.1*,.,?,35.1*
Cc1cc(C)c2c(c1)NC(=O)C2(O)c1c[nH]c2ccccc12 (centres undefined),-11.9%,10.5%[46.1 µM],.,i,?,.
COc1ccc(OCc2cc(C(=O)N3CCCC(OC)C3)no2)c2ccccc12 (centres undefined),-25.4%,-7.5%,92.4*,-0.6%,-6.9%,50.4*
Cn1nc(-c2ccc(F)cc2)nc2c(=O)n(C)c(=O)nc1-2,2.82µM*,.,.,0.631µM*,.,.
N#CC(C#N)=Cc1ccc(NC(=O)c2ccc(Br)cc2)cc1,-1.8%,5.2%,75.3*,i,1.2%[46.1 µM],47.2*
CC(=O)Nc1ccc(C(=O)Nc2cccc(-c3cnc4ccccc4n3)c2)cc1,-3.8%,-9.6%,30.0,-3.5%,23.8%[46.1 µM],18.1
COc1ccc2c(c1)C1=NN(/C(C)=C/C(C)=O)C(c3ccc(F)cc3)C1CC2 (centres undefined),-5.8%,4.6%,94.5*,-3.5%,5.9%,30.9*
O=C(Nc1ccc2c(c1)OCCO2)N1CCN(Cc2ccccc2)CC1,-11.8%,0.1%,61.2*,-8.0%,-0.1%[46.1 µM],38.2*
Cc1c(NC(=S)NC(=O)c2cc3ccccc3o2)cccc1C(=O)O,.,.,75.6*,.,.,53.7*
Cc1ccc(C(=O)NCc2ccccc2)cc1NC(=O)c1nsc2ccccc12,-15.4%,-16.1%[46.1 µM],.,-6.1%,.,.
COc1ccc(/C=C2\SC(=O)N(CC(=O)NCCCn3ccnc3)C2=O)cc1,.,.,18.9*,.,.,64.6*
Cc1ccc(-n2ncc3c(N4CCCCC4)ncnc32)cc1,-0.8%,?,.,-13.3%,.,.
CCOC(=O)c1ccc(CN(Cc2ccc(C)cc2)S(=O)(=O)c2ccc(F)c(C(=O)Nc3ccc(C)c(F)c3)c2)cc1,-10.0%,-9.7%[46.1 µM],.,-7.7%,.,.
COc1cc(C(=O)Nc2cccc(-c3nnc(-c4ccco4)o3)c2)ccc1OC(C)=O,-17.1%,?,65.7*,?,?,31.3*

# Bioassay records: PubChem BioAssay, National Center for Advancing Translational Sciences (NCATS)
